# In the library only some 12% were active in any assay of this set; here they are far more common.
# ALDH1A1 inh – inhibitors of human aldehyde dehydrogenase 1A1. Purified ALDH1A1, NADH fluorescence, propionaldehyde substrate. P00352. Potency, µM (top dose mostly 75.3 µM), for inactives: at the highest dose activity, negative = inhibition, usual class: inhibitors. 7.3% of 220,000 active; active = well fitted inhibition curve with a large enough effect, not every such curve was filed as active; inconclusive = small, poorly fitted or top-dose-only effect, or another doubt; inactive = no such curve, though single readings can be large or run the other way;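 also: plate controls were no enzyme wells and a reference inhibitor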
# RORgamma inh – inhibitors of mouse ROR gamma transcriptional activity; AID 2551; Drosophila S2 Gal4-RORgamma UAS-luciferase reporter, 20 h; 5.4% of 310,000 active; Potency, µM (titrated, usually from 53.6 µM), without a hit: at the highest dose activity change, negative = inhibition, actives largely listed as inhibitors; also: nearly all actives have a fitted effect of over 60% in size
# Target sequence (P51450 whole entry, looked up, the tested form may be a part): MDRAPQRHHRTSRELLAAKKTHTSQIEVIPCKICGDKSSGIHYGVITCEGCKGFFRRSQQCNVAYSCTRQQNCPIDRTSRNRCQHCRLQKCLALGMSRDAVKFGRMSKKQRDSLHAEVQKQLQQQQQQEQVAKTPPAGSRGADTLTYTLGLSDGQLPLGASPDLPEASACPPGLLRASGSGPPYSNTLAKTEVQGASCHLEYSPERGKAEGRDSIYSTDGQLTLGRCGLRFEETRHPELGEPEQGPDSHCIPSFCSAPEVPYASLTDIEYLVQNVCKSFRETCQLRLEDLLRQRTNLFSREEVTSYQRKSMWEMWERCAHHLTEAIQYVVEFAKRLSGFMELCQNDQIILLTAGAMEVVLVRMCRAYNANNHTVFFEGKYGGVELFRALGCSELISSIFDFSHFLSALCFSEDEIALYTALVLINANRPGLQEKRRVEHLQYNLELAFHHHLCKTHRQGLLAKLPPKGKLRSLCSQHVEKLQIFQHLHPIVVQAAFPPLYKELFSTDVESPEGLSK
#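 Drosophila Schneider cells stably carrying a metallothionein-driven Gal4 DBD–ROR gamma fusion and a UAS-Photinus luciferase reporter were exposed to compound for 1 hr, then induced with copper sulfate (700 uM final) for 20 hr at ambient temperature before luminescence reading.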
# VP16 counter – inhibits Gal4-VP16 luciferase reporter, ROR gamma counter-screen. Drosophila S2 Gal4-VP16 UAS-luciferase, luminescence, 20 h. Potency, µM (highest dose often 53.6 µM), for inactives: at the highest dose activity, negative = inhibition, hits mostly inhibitors. 3.5% of 310,000 active;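 also: Gal4-VP16 expression switched on by copper sulfate through the metallothionein promoter; nearly all actives have a fitted effect of over 50% in size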
# Sfp inh – Sfp phosphopantetheinyl transferase inhibition | Q9F4F7 | Biochemical Sfp PPTase activity, qHTS | Potency, µM, inactives show largest response in the series, negative = inhibition, usual class: inhibitors | 3.5% of 310,000 active;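 also: the enzyme is Sfp with the accession as filed and its product quenches rhodamine fluorescence; 0% = enzyme reaction without inhibitor and -100% = no enzyme wells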
#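 Fluorescence-quenching assay with 15 nM Sfp, 5 uM rhodamine-CoA and 12.5 uM BHQ-2-labelled ybbR peptide in pH 7.6 Hepes/MgCl2 buffer. Enzyme was pre-incubated with compound for 15 min at room temperature. Rate was taken from the 30-min fluorescence change (525/598 nm).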
# PLK1 PBD block – inhibitors of human PLK1 polo-box domain binding; P53350; Plk1 PBD binding of FITC phosphopeptide, fluorescence polarization; Potency, µM, without a hit: max response, negative = inhibition, hits mostly inhibitors; 2.8% of 360,000 active; also: series mostly up to about 57 µM; nearly all actives have a fitted effect of over 65% in size
# The depositor's hits bear a star; u = inconclusive; x = no result shown; ! = not active in a repeat; [ ] = dose if it differs, or a comment. Unless noted, calls follow the shape of the dose curve; as a rule, active = well fitted curve in the direction sought with a large enough effect; inconclusive = small, poorly fitted or top-dose-only effect, or another doubt; inactive = no such curve, though single readings can be large; an effect the other way counts as inactive or inconclusive. Unless noted, % is scaled to controls: 0 for no effect and ±100 for the full control effect; potency is read from the fitted curve at half-maximal effect.
SMILES,ALDH1A1 inh,RORgamma inh,VP16 counter,Sfp inh,PLK1 PBD block
CCOC(=O)[C@]12Cc3cc(C)ccc3[C@H]1N(C1CCCCC1)C(=O)c1ccccc12,x,x,x,x,2.7µM*
CC(C)=CCCN1CCC(NC(=O)C(O)(c2ccccc2)C2CCCC2)CC1 (stereo not drawn),x,10%,-7%,5%,x
C[n+]1c2ccccc2nc2ccc(NCCO)cc21,x,-34%,-15%,79µM*,-12%
C[C@H]1CC[C@H]2NCCN[C@H]2C1,x,22%,-8%,100µM*,-24%
C=CCN1C(=O)/C(=C/c2cc(C)n(-c3cccnc3)c2C)C(=O)NC1=S,u,12%,10%,-91%,1.5µM*
C=CCc1ccc(O)c(OC)c1,14µM*!,5%,2%,2%,x
COc1ccc(NC(=O)C(=O)NNC(=O)C(C)Oc2ccc(Cl)cc2Cl)cc1 (stereo not drawn),5%,5µM*,u,36%,-13%
COP(=S)(OC)SCn1nnc2ccccc2c1=O,13µM*,-3%,u,22µM*,8.4µM*
Cc1nn(Cc2ccccc2)c(C)c1C(=O)OCC(=O)NCc1ccco1,15%,15%,10%,-20%,0%
C1C[C@@H]2CN(CCCN3CCOCC3)[C@@H](C1)O2,11%[13.5 µM],x,x,x,x
COC(=O)[C@]1(C)CC[C@@]2(C)CC[C@@]3(C)C4=CC=C5C(=CC(=O)C(O)=C5C)[C@@]4(C)CC[C@@]3(C)C2C1 (stereo partly drawn),-10%,4µM*,3.5µM*,-85%,x
CC(C)c1cccc(C(C)C)c1OCCn1ccnc1,10%,22µM*,u,14%,-2%
CCC1(CCSC(=N)N)C(=O)NC(=O)NC1=O,-1%[13.5 µM],x,x,x,x
CN(C)S(=O)(=O)c1cc(NC(=O)COC(=O)Cc2ccccc2)ccc1Cl,u,u,3%,6%,30µM*
CC(=O)O[C@H]1CC[C@H]2[C@@H]3CCC4=C[C@@H](C5SCCS5)[C@H](OC(C)=O)C[C@]4(C)[C@H]3CC[C@@]12C,-15%[13.5 µM],x,x,x,x
COc1cc(/C=N/n2cnnc2)ccc1OC(=O)N(C)C,u,u,3%,19%,-7%
O=C(O)c1ccc(Cl)nc1,2%,9%[10 µM],-4%,7%,19µM*
CC1COC2=C1C(=O)C(=O)c1c2ccc2c1CCCC2(C)C (stereo not drawn),22µM*,-10%,-10%,u,x
Nc1ccc(Cl)cc1N,8.9µM*,-32%,-19%,x,x
CCN(CC)C(=O)Cn1cc(/C=C2\C(=O)NC(=O)N(c3ccccc3F)C2=O)c2ccccc21,x,-19%,u,u,4.7µM*
O=C1NC(=O)c2c1c1c3ccccc3n3c1c1c2c2ccccc2n1C1CCC3O1,x,-22%,-11%,2%,x
CN(Cc1ccccc1)C(=O)c1ccc(NC(=O)C2CCN(C(=O)OC(C)(C)C)CC2)cc1,x,x,x,x,30µM*
CC1(C)CC(=O)C(C=NCCN2CCN(C(=O)Cc3ccc(F)cc3)CC2)=C(O)C1,18µM*,25%,-4%,-14%,-5%
O=C(Nc1ccc(F)cc1)c1c(O)c2c(n(Cc3ccccc3)c1=O)CCCC2,u,-23%,-5%,5%,27µM*
CCCCC/C=C\C/C=C\C/C=C\C/C=C\CCCC(=O)Nc1ccc(O)cc1C,u,u,u,-1%,x
SMILES,ALDH1A1 inh,RORgamma inh,VP16 counter,Sfp inh,PLK1 PBD block
CCOc1ccc(N2C(=O)NC(=O)/C(=C\c3ccc(N4CCCCC4)o3)C2=O)cc1,0%,u,-2%,-7%,80%
CC1=C(C(=O)O)N2C(=O)[C@@H](NC(=O)CCCC(=O)O)[C@H]2SC1,-4%,-18%,-13%,5µM*,-26%
CCCCN1CCC(O)(c2ccccc2)C(C(=O)c2ccccc2)C1 (stereo not drawn),0.11µM*,u,u,8%,u
COc1ccc(OCCn2cc(/C=C(\C#N)C(=O)NCc3ccco3)c3ccccc32)cc1,4%,-41%,3.5µM*,12%,-9%
CN1CCN(c2ccc(/C=C3\C(=O)NC(=S)N(c4cccc(Br)c4)C3=O)o2)CC1,u,-2%,1%,10%,105%
CCCn1c(=O)c2[nH]c(C3CCCC3)nc2n(CCCOC(=O)c2ccc(S(=O)(=O)F)cc2)c1=O,11µM*,x,x,x,x
O=C(O)C[C@H]1OCC=C2CN3CC[C@]45c6ccccc6N[C@@H]4[C@H]1[C@H]2C[C@H]35,-8%[13.5 µM],x,x,x,x
Nc1cc(Cl)ccc1Cl,-3%,7%,-6%,x,x
COc1ccc(CN2C(=O)NC(=O)/C(=C/c3ccc([N+](=O)[O-])o3)C2=O)cc1,18µM*,2%,5%,50µM*,x
CN(C)C(=O)Oc1c(Cl)cc(Cl)c2cccnc12,2%,15%,10%,20%,-10%
Cn1c(=O)n(CC(=O)N2CCC3(CC2)OCCO3)c(=O)c2ccccc21,-5%,9%[0.365 µM],x,1%,-3%
CCN(CC)S(=O)(=O)c1ccc(N=Cc2c(O)n(-c3ccccc3)c(=O)[nH]c2=O)cc1,22µM*,8%,-3%,-5%,-9%
c1ccc(-c2cc3c(nc2-c2ccccc2)CCNC3)cc1,1%[13.5 µM],-10%[10 µM],-11%[10 µM],12%,x
CNc1ccc2oc(C[C@@H]3OC4(CC[C@@H]3C)O[C@H]([C@@H](C)C(=O)c3ccc[nH]3)[C@H](C)C[C@H]4C)nc2c1C(=O)O (stereo partly drawn),u,x,x,22%,x
CCOC(=O)[C@]12Cc3c(cc(OC)c(OC)c3OC)[C@H]1N(C1CCCCC1)C(=O)c1ccccc12,x,x,x,x,9.5µM*
O=C(COc1ccccc1)N1CCN(CCN2C(=O)c3cccc4cccc(c34)C2=O)CC1,-6%,12%,1%,8%,17µM*
CC(=O)C1C2c3ccccc3OC1(C)N=c1s/c(=C/c3cn(C)nc3C)c(=O)n12 (stereo not drawn),10µM*,0%,-6%,14%,-2%
Clc1cccc(Cl)c1,-9%,-14%,2%,x,x
CC(C)C(=O)CP(=O)(O)O,-6%[13.5 µM],x,x,x,x

# Screening data deposited in PubChem by National Center for Advancing Translational Sciences (NCATS).
